Experiment [1] concerns the target Glutathione peroxidase 1 (Homo sapiens) (UniProt P07203). Briefly: Primary qHTS Assay for Inhibitors of Recombinant Selenoprotein Glutathione Peroxidase 1 (GPX1) (AID 1845191). Also: % is scaled to controls: 0 for no effect and ±100 for the full control effect; nearly all actives have a fitted effect of over 65% in size. In short, it runs like this:
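10 nM GPX1 + cpd, 30 min RT; start w/ 1 mM GSH, 0.5 mM cumene hydroperoxide, 0.5 mM NADPH, 100 nM GR, 0.01% BSA; buffer 50 mM Tris-HCl pH 7.5, 2 mM EDTA, 150 mM NaCl; Fl 340/450, 0 & 15 min.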
In general terms: qHTS replaces the single test concentration by a dilution series.

Experiment [2] deals with Phospholipid hydroperoxide glutathione peroxidase GPX4 (Homo sapiens) (UniProt P36969). Briefly: Primary qHTS Assay for Inhibitors of Recombinant Selenoprotein Glutathione Peroxidase 4 (GPX4) (AID 1845192). Also: nearly all actives have a fitted effect of over 65% in size. Also: potency is read from the fitted curve at half-maximal effect. Put shortly:
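NADPH consumption, followed by fluorescence at 340/450 nm between 0 and 15 min, reports GPX4 activity via coupled glutathione reductase (100 nM). Enzyme 200 nM was pre-exposed to compound 30 min; 0.5 mM cumene hydroperoxide and 1 mM GSH served as substrates.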

A short description of experiment [3]: qHTS drug screen for cell cycle checkpoint inhibitors in PARPi-resistant BRCA-mutant ovarian cancer cell lines. (AID 1963452; calls by dose curve; also: potency is read from the fitted curve at half-maximal effect). Conditions: PEO1/OlaR viability, CellTiter-Glo luminescence, 96 h; for Z-AUC: stronger effect = lower value. Put shortly: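 PEO1, PEO4 and PEO1/OlaR ovarian cancer cells, 600 per well, exposed 96 h at 37C to a dilution series. Viability read by CellTiter-Glo luminescence, normalized to DMSO and empty wells; activity summarized as Z-AUC.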

Experiment [4] in a line: Cell Viability - SK-N-SH (AID 435; calls by dose curve;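 also: potency is read from the fitted curve at half-maximal effect; compound exposure lasted 40 h at 37 °C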). Conditions: SK-N-SH neuroblastoma cell viability qHTS. In short, it runs like this: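 Human neuroblastoma line, 40 h exposure at 37 °C, ATP quantified via luciferase luminescence; DMSO and 100 uM tamoxifen define 0 and 100% inhibition for AC50 fitting.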
A short description of experiment [5]: Cell Viability - N2a (AID 540).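 Also: plate controls were DMSO alone for no effect and tamoxifen control for full effect; nearly all actives have a fitted effect of over 45% in size.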 Conditions: N2a mouse neuroblastoma cell viability; activity change, negative = cytotoxicity: at 92.2 µM (top of the series). Put shortly: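 Mouse neuroblastoma N2a cells, 1500/well, exposed to compounds 40 h at 37 °C in complete medium. Viability measured as cellular ATP by CellTiter-Glo luminescence; AC50 from Hill fits of concentration-response.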

Experiment [6] is described as follows: Cell Viability - NIH 3T3 (AID 541). Also: nearly all actives have a fitted effect of over 25% in size. Also: potency is read from the fitted curve at half-maximal effect.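 As to activity change, negative = cytotoxicity: plate controls were DMSO alone for no effect and tamoxifen positive control for full effect.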 Conditions: NIH 3T3 cell viability, qHTS; activity change, negative = cytotoxicity: at 92.2 µM (top of the series). In short, it runs like this: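 Mouse NIH 3T3 fibroblasts, 1000 cells/well, rested 5 hr at 37 °C, then exposed to compound for 40 hr at 37 °C in complete medium. Viability read as intracellular ATP by CellTiter-Glo luminescence; AC50 from Hill-equation fits of concentration-response data.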

Experiment [7] is described as follows: Cell Viability - HUV-EC-C (AID 542). Also: % is scaled to controls: 0 for no effect and ±100 for the full control effect; nearly all actives have a fitted effect of over 35% in size. Put shortly:
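HUV-EC-C human vascular endothelial cells, 1000/well, exposed to compound for 40 hr at 37 °C in complete medium. Intracellular ATP was read by CellTiter-Glo luminescence. AC50 came from Hill-equation fits of concentration-response data.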

A short description of experiment [8]: Cell Viability - SH-SY5Y (AID 544).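 Also: 0% = DMSO alone and -100% = 100 µM tamoxifen; nearly all actives have a fitted effect of over 55% in size.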 Put shortly: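 SH-SY5Y human neuroblastoma cells (1500/well) incubated 5 h, then compound-treated 40 h at 37 °C in complete medium. Viability read as intracellular ATP by CellTiter-Glo luminescence after 20 min; AC50 from Hill-equation fits of qHTS concentration-response.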
A short description of experiment [9]: Cell Viability - Renal Proximal Tubule (AID 545).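 Also: 0% = DMSO only and -100% = 100 µM tamoxifen; nearly all actives have a fitted effect of over 40% in size.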 The following applies: renal proximal tubule cells viability, primary cells of rat origin; at 91.7 µM (top of the series). In short, it runs like this:
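In this qHTS format, normal rat kidney-derived proximal tubule cells in complete culture medium receive compound titrations, then sit 40 hours at 37 °C before luciferase-based ATP quantitation; potency is reported as AC50 from concentration-response curves.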

Experiment [10] in a line: Cell Viability - Mesenchymal (AID 546).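 Also: cells exposed to compound for 40 hours before reading; 0% = DMSO only and -100% = 100 µM tamoxifen.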 Conditions: mesenchymal cells viability, qHTS; activity change, negative = cytotoxicity: at 91.7 µM (top of the series). In short, it runs like this: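 AC50 values reflect the drop in intracellular ATP in a human kidney mesenchymal line derived from normal glomeruli. Treatment lasts 40 hr at 37 °C in complete medium, and the signal comes from CellTiter-Glo luminescence.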

Experiment [11] can be described thus: qHTS Assay for Identification of Small Molecule Inducers of Hypoxia Response (AID 2120; active = well fitted curve in the direction sought with a large enough effect in the signal ratio, with a control signal flat, not every such curve was filed as active; the % refers to the signal ratio; also: 0% is about no effect). In short, it runs like this:
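HRE-bla ME-180 cells in Opti-MEM with 0.5% dialyzed FBS, pre-plated 4-5 h, then compound titration for 17 h at 37 degrees Celsius. CCF4 loaded 2.5 h at room temperature; 460/530 nm ratio gave %Activity and AC50 for induction.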

The nature of experiment [12]: qHTS assay for small molecule agonists of retinoid X receptor alpha signaling (AID 588544; calls by dose curve). The following applies: HEK293T RXRa-UAS-bla, beta-lactamase reporter, 18 h; 530 nm emission.
The target in experiment [13] is Retinoic acid receptor RXR-alpha (Homo sapiens) (UniProt P19793). Described as above.
Experiment [14] in a line: qHTS assay for small molecule antagonists of retinoid X receptor alpha signaling (AID 588546; active = well fitted inhibition curve with a large enough effect in the signal ratio, with a control signal flat, not every such curve was filed as active; the % refers to the signal ratio;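 also: cells stimulated with 9-cis-retinoic acid as agonist; % is scaled to controls: 0 for no effect and ±100 for the full control effect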). Conditions: HEK293T RXRa-UAS-bla, beta-lactamase ratio, antagonist mode; measured here: W530 green channel, cytotoxicity proxy. In short, it runs like this:
(§1)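 Beta-lactamase reporter inhibition, read as CCF4 fluorescence ratio (ex 405, em 460/530 nm) after 2 h at RT. HEK293T UAS-bla cells, 2500/well, were stimulated with 9-cis-RA at 500 or 100 nM final alongside test compound for 18 h at 37 C.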

In experiment [15] the target is Retinoic acid receptor RXR-alpha (Homo sapiens) (UniProt P19793). Described as above. Conditions: HEK293T RXRa-UAS-bla, beta-lactamase ratio, antagonist mode. Put shortly:
as §1

Experiment [16] concerns the target Peroxisome proliferator-activated receptor alpha (Homo sapiens) (UniProt Q07869). Briefly: qHTS assay for small molecule agonists of the peroxisome proliferator-activated receptor alpha (PPARalpha) signaling pathway (AID 651778). Also: % of control where 0% means no effect. The following applies: PathHunter PPARalpha complementation, chemiluminescence, 6 h; max response: stronger effect = higher value. Put shortly:
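Chemiluminescence from complemented enzyme reported PPARalpha activation in cells after 6 hr of compound treatment at 37 C. The detection reagent was incubated for 60 min at room temperature, and compounds were scored as agonists.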

Experiment [17] can be described thus: qHTS assay for small molecule agonists of the antioxidant response element (ARE) signaling pathway measured by Nrf2-dependant transcriptional activity (AID 720636; active = well fitted curve in the direction sought with a large enough effect in the repeat runs; an effect the other way counts as inactive or inconclusive; also: % of control where 0% means no effect). In short, it runs like this: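 Quantitative HTS format in HepG2 cells stably expressing an ARE-luciferase reporter; 16 hr compound treatment at 37 C, luciferase signal detected with ONE-Glo.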
A short description of experiment [18]: qHTS assay for small molecule agonists of the antioxidant response element (ARE) signaling pathway measured by Nrf2-dependant transcriptional activity - cell viability counter screen (AID 720653; active = well fitted curve in the direction sought with a large enough effect in the repeat runs; an effect the other way counts as inactive or inconclusive; also: % is scaled to controls: 0 for no effect and ±100 for the full control effect). The following applies: ARE-bla HepG2 viability, CellTiter-Glo ATP luminescence, 16 h; max response: stronger effect = lower value. In short, it runs like this: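 Cytotoxicity counter screen: intracellular ATP quantified by CellTiter-Glo luminescence in the same ARE-bla HepG2 plates, after 16 h compound exposure and a 2 h beta-lactamase substrate step.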

Experiment [19] is described as follows: qHTS assay for cell viability of HEK293 cells (AID 743288). Also: % is scaled to controls: 0 for no effect and ±100 for the full control effect; nearly all actives have a fitted effect of over 50% in size. The following applies: ATP luminescence (CellTiter-Glo), 18 h; max response: stronger effect = lower value. In short, it runs like this:
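Luminescent ATP quantitation served as the viability read-out. Cells (parental HEK293, 2,000/well) received compounds after at least 5 h at 37 C and were exposed for 18 h before a 30 min room-temperature reagent step.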

Experiment [20] is described as follows: qHTS assay for cell viability of the p53RE-bla HCT-116 cell line (AID 743292). Also: % is scaled to controls: 0 for no effect and ±100 for the full control effect; nearly all actives have a fitted effect of over 55% in size. Put shortly: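 Viability of compound-treated p53RE-bla HCT-116 cells is taken from ATP-dependent luciferase luminescence. Treatment lasts 16 h at 37 C after a 5 h settling period; detection follows 30 min at room temperature.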
Setting [21] is: measured here: PEO1 parental Z-AUC.

Values joined by “and” are separate entries in the source; they are usually repeats but may differ in a detail not shown here. Identical values can stand only once. Records with an inconclusive call do not appear. The source holds several records for some structures; these can differ, active in one and inactive in another. Active and inactive are the calls of the source. Unless noted, calls follow the shape of the dose curve; as a rule, active = well fitted curve in the direction sought with a large enough effect; inconclusive = small, poorly fitted or top-dose-only effect, or another doubt; inactive = no such curve, though single readings can be large; an effect the other way counts as inactive or inconclusive. Some results are limits rather than exact numbers.

Here are results for 15 molecules from PubChem BioAssay (NCATS).

Chain of Glutathione peroxidase 1 (Homo sapiens) (P07203 whole entry, looked up): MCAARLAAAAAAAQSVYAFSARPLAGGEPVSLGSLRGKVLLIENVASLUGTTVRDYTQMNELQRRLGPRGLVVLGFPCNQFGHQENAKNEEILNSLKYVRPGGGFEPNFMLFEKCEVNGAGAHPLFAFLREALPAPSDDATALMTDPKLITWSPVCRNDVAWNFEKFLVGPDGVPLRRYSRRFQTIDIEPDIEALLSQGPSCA
Chain of Phospholipid hydroperoxide glutathione peroxidase GPX4 (Homo sapiens) (P36969 whole entry, looked up): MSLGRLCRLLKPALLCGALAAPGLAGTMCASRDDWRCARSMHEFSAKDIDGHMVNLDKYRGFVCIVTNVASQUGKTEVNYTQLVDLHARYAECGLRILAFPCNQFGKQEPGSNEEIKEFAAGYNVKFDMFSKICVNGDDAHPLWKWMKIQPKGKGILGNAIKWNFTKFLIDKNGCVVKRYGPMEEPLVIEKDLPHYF
Chain of Retinoic acid receptor RXR-alpha (Homo sapiens) (P19793 whole entry, looked up): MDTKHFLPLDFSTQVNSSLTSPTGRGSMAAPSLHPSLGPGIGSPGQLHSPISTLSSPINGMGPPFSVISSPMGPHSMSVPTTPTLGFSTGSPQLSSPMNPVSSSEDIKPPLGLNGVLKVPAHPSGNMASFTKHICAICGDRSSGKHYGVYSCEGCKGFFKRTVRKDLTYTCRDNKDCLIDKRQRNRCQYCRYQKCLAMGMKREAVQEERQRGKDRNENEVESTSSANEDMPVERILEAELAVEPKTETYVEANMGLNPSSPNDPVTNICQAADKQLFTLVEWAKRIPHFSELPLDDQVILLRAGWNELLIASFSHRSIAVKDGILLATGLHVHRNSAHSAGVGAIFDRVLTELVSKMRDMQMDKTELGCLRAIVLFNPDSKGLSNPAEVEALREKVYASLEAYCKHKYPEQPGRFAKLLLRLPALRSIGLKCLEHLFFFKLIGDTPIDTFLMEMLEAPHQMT
Chain of Peroxisome proliferator-activated receptor alpha (Homo sapiens) (Q07869 whole entry, looked up): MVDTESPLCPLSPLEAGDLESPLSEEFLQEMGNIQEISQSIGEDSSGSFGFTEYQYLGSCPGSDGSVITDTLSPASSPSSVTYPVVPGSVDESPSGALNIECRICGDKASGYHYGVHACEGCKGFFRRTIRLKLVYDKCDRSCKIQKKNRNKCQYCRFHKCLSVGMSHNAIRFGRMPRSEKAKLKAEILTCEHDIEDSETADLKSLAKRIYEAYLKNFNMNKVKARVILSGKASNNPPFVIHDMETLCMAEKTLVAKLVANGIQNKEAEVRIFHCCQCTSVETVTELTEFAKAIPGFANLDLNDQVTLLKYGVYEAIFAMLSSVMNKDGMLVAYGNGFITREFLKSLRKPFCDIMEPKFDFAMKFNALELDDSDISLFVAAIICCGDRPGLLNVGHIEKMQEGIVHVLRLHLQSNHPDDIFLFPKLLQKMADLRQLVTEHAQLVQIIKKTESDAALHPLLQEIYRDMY

For the molecule `O=C(O)C(O)C(O)C(=O)O` (stereo not given), the Potency result in experiment [1] and in experiment [2] was “inactive” each time.
In the case of `CCC(=O)NC[C@@H]1C[C@H]1c1cccc2c1CCO2`, the Potency result in experiment [1] and in [2] was “inactive” each time.
On to `CCCCCCC(COC(=O)c1cccnc1)(COC(=O)c1cccnc1)COC(=O)c1cccnc1`, for which the Potency result in [1] and in experiment [2] was “inactive” each time.
For the molecule `[2H]C([2H])([2H])C(CCC[C@@H](C)[C@H]1CC[C@H]2/C(=C/C=C3\C[C@@H](O)C[C@H](O)C3=C)CCC[C@]12C)C([2H])([2H])[2H]`, in experiment [1], the Potency result is “inactive”. The Potency in experiment [2] was 14.1 µM (active).
As for `CC[C@H]1OC(=O)C[C@@H](O)[C@H](C)[C@@H](OC2OC(C)C(O)C(N(C)C)C2O)[C@@H](CCN2CCCCC2)C[C@@H](C)C(=O)/C=C/C(C)=C/[C@@H]1CN1CCCCC1` (stereo not given in full), the Potency result in experiment [1] and in experiment [2] was “inactive” in each case.
With `CC(C)NC(=O)C1CCC(n2c(NC(=O)c3ccc(F)cc3)nc3ccc(CN4CCC(C(C)(C)O)CC4)cc32)CC1` (stereo not given), the Potency entry in [1] and in experiment [2] was “inactive” each time. The Potency in experiment [3] was 8.48 µM (active). Besides, the Z-AUC in experiment [3] (setting [21]) was -1.17; in [3] (measured here: PEO4 Z-AUC), -1.3.
On to `COc1cc2c(c(OC)c1OC)-c1c(cc3c(c1OC)OCO3)C[C@H](C)[C@@](C)(O)C2`, for which the Potency result in experiment [1] and in [2] was “inactive” in each case.
Consider `NC(N)=NCCC[C@@H](N)C(=O)N[C@@H](CCCN=C(N)N)C(=O)N1CCC[C@H]1C(=O)N1C[C@H](O)C[C@H]1C(=O)NCC(=O)N[C@@H](Cc1cccs1)C(=O)N[C@@H](CO)C(=O)N1Cc2ccccc2C[C@@H]1C(=O)N1[C@H](C(=O)N[C@@H](CCCN=C(N)N)C(=O)O)C[C@@H]2CCCC[C@@H]21`, for which the Potency entry in experiment [1] and in [2] was “inactive” in each case.
For the molecule `O=P(O)(O)OC1C(OP(=O)(O)O)C(OP(=O)(O)O)C(OP(=O)(O)O)C(OP(=O)(O)O)C1OP(=O)(O)O` (stereo not given), the Potency result in experiment [1] and in [2] was “inactive” each time.
`O=C1CCc2ccccc2O1`: the Potency in [4] was > 92 µM (inactive). For the same molecule, the activity change, negative = cytotoxicity in experiment [5] was 7.64% (inactive); in experiment [9] it was -10.3% (inactive); in experiment [10], 7.71% (inactive). Moreover, the Potency result in [6], in experiment [8], in experiment [17] and in [20] was “inactive” each time. Also, the call in [7], in experiment [11] and in [13] was inactive. The max response in experiment [12] is -3.26%; in experiment [14] it was -3.35%; in experiment [15], 0.0036% (inactive); in experiment [16], 0.979% (inactive); in [18], 2.06% (inactive); in [19] it was -0.285% (inactive).
Take `CC1(C)S[C@@H]2[C@H](NC(=O)COc3ccccc3)C(=O)N2[C@H]1C(=O)O`: the max response is -5.75% in [12]; -19.5% in [14]; 2.91% (inactive) in [15]; -2.73% (inactive) in experiment [16]; -8.85% (inactive) in experiment [18]; -6.9% (inactive) in [19]. Also, the outcome in [13] was inactive. Also, the Potency result in experiment [17] and in experiment [20] was “inactive” in each case.
Consider `CC(C)(O)C1CCC(Nc2ccc3ncc(-c4cccc(C(F)(F)F)c4)n3n2)CC1` (stereo not given), for which the Potency in [3] was 5.49 µM (active). The Z-AUC was -1.03 in experiment [3] (setting [21]) and -1.21 in [3] (measured here: PEO4 Z-AUC).
Consider `Cc1c(N=C=O)cccc1N=C=O`, for which the Potency in experiment [4] is > 92 µM (inactive). Moreover, the activity change, negative = cytotoxicity in [5] is -2.52% (inactive); in [9], 6.1% (inactive); in experiment [10] it was -3.51% (inactive). For the same molecule, the Potency entry in experiment [6], in experiment [8], in [17] and in experiment [20] was “inactive” each time. The molecule was classed as inactive in experiment [7], in experiment [11] and in experiment [13]. Further, the max response in experiment [12] is -9.85% and -4.8%; in experiment [14], -2.03% and -4.55%; in [15] it was 6.11% (inactive) and -21.4% (inactive); in [16] it was -4.58% (inactive) and -0.661% (inactive); in experiment [18], 0.551% (inactive) and 0.668% (inactive); in experiment [19], 8.57% (inactive) and -7.81% (inactive).
As for `CCCC1CC(C(=O)NC(C(C)Cl)C2OC(SC)C(OP(=O)(O)O)C(O)C2O)N(C)C1` (stereo not given), in [2], the Potency entry is “inactive”.
For `CCCCC(CC)CN` (stereo not given), the Potency was > 92 µM (inactive) in experiment [4]; 12.6 µM (active) and inactive in experiment [6]. Also, the activity change, negative = cytotoxicity in [5] was -20.4% (inactive) and 2.62% (inactive); in experiment [9] it was -8.31% (inactive) and 1.31% (inactive); in experiment [10], -2.68% (inactive) and 2.84% (inactive). Besides, the molecule was classed as inactive in [7], in experiment [11] and in experiment [13]. Besides, the Potency entry in experiment [8], in experiment [17] and in experiment [20] was “inactive” throughout. Besides, the max response was -5.69% and -12.2% in [12]; -4.73% and -4.29% in experiment [14]; 27.8% (inactive) and 7.94% (inactive) in [15]; -4.52% (inactive) and -4.66% (inactive) in experiment [16]; -5.16% (inactive) and -12.4% (inactive) in experiment [18]; 2.8% (inactive) and -10% (inactive) in [19].
